# Measurements taken from PubChem BioAssay (EPA / NIEHS).
# Active and inactive are the calls of the source. The calls were made as follows: active = hit-call score of the fitted dose curve at least 0.9, where 1 is the maximum; inactive = score below 0.9.
# Assay: ATG_DR4_LXR_CIS: Attagene CIS-FACTORIAL HepG2 Assay for human Liver X Receptor (LXR), DR4 submotif (AID 2282929)
# Details: HepG2 Attagene DR4 cis-reporter, mRNA transcription; actives raise or lower the signal
# Experimental: ATG_CIS is a cell-based, multiplexed-readout assay that uses HepG2, a human liver cell line, with measurements taken at 24 hours after chemical dosing in a 24-well plate.ATG_DR4_LXR_CIS is one of 52 assay component(s) measured or calculated from the ATG_CIS assay. It is designed to make measurements of mRNA induction, a form of inducible reporter, as detected with fluorescence intensity signals by Reverse transcription polymerase chain reaction (RT-PCR) and Capillary electrophoresis technology.Data from the assay component ATG_DR4_LXR_CIS was analyzed into 1 assay endpoint. This assay endpoint, ATG_DR4_LXR_CIS, was analyzed with bidirectional fitting relative to DMSO as the negative control and baseline of activity. Using a type of inducible reporter, measures of mRNA for gain or loss-of-signal activity can be used to understand the reporter gene at the transcription factor-level as they relate to the gene NR1H2 and NR1H3. Furthermore, this assay endpoint can be referred to as a primary readout, because this assay has produced multiple assay endpoints where this one serves a reporter gene function. To generalize the intended target to other relatable targets, this assay endpoint is annotated to the nuclear receptor intended target family, where the subfamily is non-steroidal.
# Human liver HepG2 cells are transiently transfected with multiple reporter transcription units (MRTUs) in 6-well plates using FuGene 6 reagent (Roche; 3 ml FuGene/1 mg DNA). The MRTU constructs are regulated by a cis-regulating element (promoter). […] A major difference between the CIS and TRANS system is that in CIS activities of endogenous TFs are measured, whereas the TRANS assay evaluates changes in activities of exogenous, chimeric NR-Gal4 proteins. […] At the end of 24 hour incubation, total RNA was isolated using TriZol reagent (Invitrogen). The isolated RNA is then reverse-transcribed using oligo(dT) primer and Mo-MLV reverse transcriptase (Invitrogen) with DNAse I (Ambion) treatment for 30 min. The one-tenth of the produced cDNA was amplified by PCR using Taq DNA polymerase (Invitrogen) and two reporter sequence-specific primers. The PCR products were fluorescently labeled by primer extension with 6-arboxyfluorescein (6-FAM) 5'-labeled reporter sequence-specific primer (2 min at 95 C, 20 s at 68 C and 10 min at 72 C) and these products were digested with 5U of HpaI (New England Biolabs) for 2h at 37 C. The fragments were purified using Qiaquick PCR columns (Qiagen), analyzed on an ABI 3130xL genetic analyzer (Applied Biosystems) with peak positions identified by using a set of X-rhodamine (ROX)-labeled MapMarker1000 molecular weight standards (BioVentures). The raw capillary electrophoresis data was processed using Attagraph software (Attagene).
SMILES,outcome,AC50
CC(C)CCOCc1ccccc1,inactive,–
CCCCCCC=O,inactive,–
O=C1CCCCC1C1CCCCC1 (stereo not given),inactive,–
Clc1cccnc1,inactive,–
CCC(C)c1ccccc1 (stereo not given),inactive,–
Clc1cc(Cl)c(Cl)c(Cl)c1Cl,inactive,–
CCC[Si](OC)(OC)OC,inactive,–
COC(OC)(C(=O)c1ccccc1)c1ccccc1,–,49.8 µM (active)
O=C(Cl)c1c(Cl)c(Cl)c(C(=O)Cl)c(Cl)c1Cl,inactive,–
[Cl][Eu]([Cl])[Cl],inactive,–
O=C(O[C@@H]1Cc2c(O)cc(O)cc2O[C@@H]1c1cc(O)c(O)c(O)c1)c1cc(O)c(O)c(O)c1,inactive,–
CC(=O)c1ccc(S(=O)(=O)NC(=O)NC2CCCCC2)cc1,inactive,–
CC1OC(=O)C(C)OC1=O (stereo not given),inactive,–
N=C1C=CC(=C(c2ccc(N)cc2)c2ccc(N)cc2)C=C1,–,27.6 µM (active)
C=C(C)C(=O)OCCCCCCCCCCCC,inactive,–
CC(CC=O)CC(C)(C)C (stereo not given),inactive,–
Cc1ccc([N+](=O)[O-])cc1N,inactive,–
Cc1ccc2c(c1)CCCN2,inactive,–
CCOC(=O)/C=C\C(=O)OCC,inactive,–
C=Cc1cccc(C)c1,inactive,–

SMILES,outcome,AC50
CCC(C)C(=O)OC (stereo not given),inactive,–
Cc1cccc(C(C)(C)C)c1O,inactive,–
c1ccc2sc(SSN3CCOCC3)nc2c1,–,100 µM (active)
CC(C)=CCCC(C)=CC#N,inactive,–
CC1CCC(=O)C1=O (stereo not given),inactive,–
CCN1CN(CC)CN(CC)C1,–,139 µM (active)
CC1(C)CC(O)CC(C)(C)N1[O],inactive,–
c1ccc2cnccc2c1,inactive,–
CC/C=C\C/C=C\C/C=C\CCCCCCCC(=O)OC,–,71.1 µM (active)
Cc1c(C(=O)c2c[nH]n(C)c2=O)ccc(S(C)(=O)=O)c1C1=NOCC1,inactive,–
CCCCCCCC(=O)OCC(COC(=O)CCCCCCC)OC(=O)CCCCCCC,inactive,–
O=C1CCCCCCCCCCC1,inactive,–
NNS(=O)(=O)c1ccc(Oc2ccc(S(=O)(=O)NN)cc2)cc1,inactive,–
C=CC(C)(CCC=C(C)C)OC(=O)C=Cc1ccccc1 (stereo not given),–,27.1 µM (active)
Cc1c(Cl)cccc1Cl,inactive,–
C=C1C[C@H]2[C@@H]3C=C(C)C4=CC(=O)CC[C@]4(C)[C@H]3CC[C@]2(C)[C@@]1(OC(C)=O)C(C)=O,–,99.7 µM (active)
CC(C)COC(=O)CC(C(=O)OCC(C)C)S(=O)(=O)O (stereo not given),inactive,–
CCOc1ccc(NC(N)=O)cc1,inactive,–
CC=C(C)C(C)=O,inactive,–
Cn1cccc1,inactive,–
